{
  "source": "the supplement of paper PMC6411743",
  "experiment_in_all_cases": "NP40-soluble protein abundance relative to vehicle (solubility fold change) (ratio); higher = more soluble protein in presence of ATP",
  "key": {"ALG5": {"target": "T1, ALG5 (UniProt Q9Y673)", "T1 sequence (whole entry)": "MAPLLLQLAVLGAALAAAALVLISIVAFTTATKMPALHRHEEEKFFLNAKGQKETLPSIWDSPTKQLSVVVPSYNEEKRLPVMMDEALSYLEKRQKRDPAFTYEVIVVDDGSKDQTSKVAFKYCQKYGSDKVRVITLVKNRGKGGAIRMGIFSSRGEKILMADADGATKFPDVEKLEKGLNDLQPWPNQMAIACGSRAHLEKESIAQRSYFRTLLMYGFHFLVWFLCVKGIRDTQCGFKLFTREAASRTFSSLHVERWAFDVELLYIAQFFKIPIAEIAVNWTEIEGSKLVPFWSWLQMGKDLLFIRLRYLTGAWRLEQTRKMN", "in_short": "(§1)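 Across three independent experiments, values are fold changes against the detergent-processed vehicle for each replicate, based on vsn-normalised intensities. The samples were Jurkat crude lysate treated with eight concentrations (0.1 to 10 mM) for 10 min at room temperature and then 3 min at 37 °C. Lysate was solubilised with 0.8% NP40 and benzonase, ultracentrifuged, and the supernatant analysed by TMT-labelled LC-MS/MS.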"}, "DDX52": {"target": "T2, DDX52 (UniProt Q9Y2R4)", "T2 sequence (whole entry)": "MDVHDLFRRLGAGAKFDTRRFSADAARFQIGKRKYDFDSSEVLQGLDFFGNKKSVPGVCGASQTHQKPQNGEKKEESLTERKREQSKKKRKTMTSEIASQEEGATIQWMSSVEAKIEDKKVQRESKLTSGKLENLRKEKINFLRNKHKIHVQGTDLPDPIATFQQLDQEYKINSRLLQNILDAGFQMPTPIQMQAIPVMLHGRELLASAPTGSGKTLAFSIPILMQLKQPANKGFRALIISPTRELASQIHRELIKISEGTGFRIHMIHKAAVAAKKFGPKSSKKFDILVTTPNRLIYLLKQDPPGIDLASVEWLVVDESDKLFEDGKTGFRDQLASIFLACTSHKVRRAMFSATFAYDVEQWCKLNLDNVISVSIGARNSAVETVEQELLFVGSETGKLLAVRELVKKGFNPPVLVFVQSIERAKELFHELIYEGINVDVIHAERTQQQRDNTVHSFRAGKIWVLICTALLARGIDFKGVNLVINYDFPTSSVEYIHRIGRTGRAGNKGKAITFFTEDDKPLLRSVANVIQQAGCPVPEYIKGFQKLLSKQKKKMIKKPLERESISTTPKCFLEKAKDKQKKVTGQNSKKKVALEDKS", "in_short": "as §1"}, "FHOD1": {"target": "T3, FHOD1 (UniProt Q9Y613)", "T3 sequence (whole entry)": "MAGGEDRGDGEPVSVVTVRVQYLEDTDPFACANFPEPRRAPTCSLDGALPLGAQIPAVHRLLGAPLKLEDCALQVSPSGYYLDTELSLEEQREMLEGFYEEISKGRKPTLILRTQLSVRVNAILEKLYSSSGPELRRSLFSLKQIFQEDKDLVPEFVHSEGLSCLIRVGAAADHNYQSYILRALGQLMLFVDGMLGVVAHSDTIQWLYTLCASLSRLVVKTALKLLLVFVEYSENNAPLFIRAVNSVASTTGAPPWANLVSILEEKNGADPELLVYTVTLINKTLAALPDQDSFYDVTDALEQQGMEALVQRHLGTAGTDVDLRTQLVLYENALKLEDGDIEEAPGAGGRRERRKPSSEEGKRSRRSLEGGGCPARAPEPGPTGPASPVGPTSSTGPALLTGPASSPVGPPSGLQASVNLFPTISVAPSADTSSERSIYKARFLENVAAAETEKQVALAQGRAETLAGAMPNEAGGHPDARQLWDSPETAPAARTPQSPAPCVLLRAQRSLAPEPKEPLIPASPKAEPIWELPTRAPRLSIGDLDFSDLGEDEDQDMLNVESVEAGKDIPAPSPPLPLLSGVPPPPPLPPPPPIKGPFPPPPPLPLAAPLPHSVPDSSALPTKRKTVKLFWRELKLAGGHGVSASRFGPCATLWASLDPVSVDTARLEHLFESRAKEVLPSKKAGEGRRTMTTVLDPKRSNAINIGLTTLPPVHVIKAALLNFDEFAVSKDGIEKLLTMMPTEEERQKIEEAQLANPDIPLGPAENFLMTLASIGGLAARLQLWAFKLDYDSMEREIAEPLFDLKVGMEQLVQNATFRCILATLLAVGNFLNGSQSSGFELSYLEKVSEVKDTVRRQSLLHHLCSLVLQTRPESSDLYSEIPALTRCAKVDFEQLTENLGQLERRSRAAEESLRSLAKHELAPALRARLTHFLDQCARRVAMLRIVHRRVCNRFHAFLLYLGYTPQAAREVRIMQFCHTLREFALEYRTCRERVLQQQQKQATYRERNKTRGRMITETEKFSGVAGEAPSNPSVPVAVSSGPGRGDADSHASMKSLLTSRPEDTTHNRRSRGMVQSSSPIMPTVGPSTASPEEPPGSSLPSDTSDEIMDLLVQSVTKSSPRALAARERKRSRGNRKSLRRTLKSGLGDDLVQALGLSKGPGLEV", "in_short": "as §1"}, "UniProt Q9Y6I3|Q9Y6I3-3": {"target": "T4, UniProt Q9Y6I3|Q9Y6I3-3", "T4 sequence (whole entry)": "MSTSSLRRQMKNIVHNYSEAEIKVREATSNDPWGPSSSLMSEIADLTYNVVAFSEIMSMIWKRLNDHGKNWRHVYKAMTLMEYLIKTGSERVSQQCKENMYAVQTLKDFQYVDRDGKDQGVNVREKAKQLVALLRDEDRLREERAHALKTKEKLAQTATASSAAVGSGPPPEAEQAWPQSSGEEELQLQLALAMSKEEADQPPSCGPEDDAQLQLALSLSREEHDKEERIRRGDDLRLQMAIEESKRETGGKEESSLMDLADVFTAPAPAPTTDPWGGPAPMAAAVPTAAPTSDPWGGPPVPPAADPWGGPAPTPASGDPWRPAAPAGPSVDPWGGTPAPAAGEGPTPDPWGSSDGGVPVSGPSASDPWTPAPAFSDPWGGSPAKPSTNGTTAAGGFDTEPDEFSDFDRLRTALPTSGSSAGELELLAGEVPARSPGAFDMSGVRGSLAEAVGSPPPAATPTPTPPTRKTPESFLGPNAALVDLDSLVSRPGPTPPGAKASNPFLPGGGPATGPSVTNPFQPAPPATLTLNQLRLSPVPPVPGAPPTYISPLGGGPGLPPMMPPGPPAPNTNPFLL", "in_short": "as §1"}, "[1]": {"target": "T5, UniProt Q9Y6M7-13|Q9Y6M7-6|Q9Y6M7-9|Q9Y6M7-5|A0A0A0MST8", "T5 sequence (whole entry)": "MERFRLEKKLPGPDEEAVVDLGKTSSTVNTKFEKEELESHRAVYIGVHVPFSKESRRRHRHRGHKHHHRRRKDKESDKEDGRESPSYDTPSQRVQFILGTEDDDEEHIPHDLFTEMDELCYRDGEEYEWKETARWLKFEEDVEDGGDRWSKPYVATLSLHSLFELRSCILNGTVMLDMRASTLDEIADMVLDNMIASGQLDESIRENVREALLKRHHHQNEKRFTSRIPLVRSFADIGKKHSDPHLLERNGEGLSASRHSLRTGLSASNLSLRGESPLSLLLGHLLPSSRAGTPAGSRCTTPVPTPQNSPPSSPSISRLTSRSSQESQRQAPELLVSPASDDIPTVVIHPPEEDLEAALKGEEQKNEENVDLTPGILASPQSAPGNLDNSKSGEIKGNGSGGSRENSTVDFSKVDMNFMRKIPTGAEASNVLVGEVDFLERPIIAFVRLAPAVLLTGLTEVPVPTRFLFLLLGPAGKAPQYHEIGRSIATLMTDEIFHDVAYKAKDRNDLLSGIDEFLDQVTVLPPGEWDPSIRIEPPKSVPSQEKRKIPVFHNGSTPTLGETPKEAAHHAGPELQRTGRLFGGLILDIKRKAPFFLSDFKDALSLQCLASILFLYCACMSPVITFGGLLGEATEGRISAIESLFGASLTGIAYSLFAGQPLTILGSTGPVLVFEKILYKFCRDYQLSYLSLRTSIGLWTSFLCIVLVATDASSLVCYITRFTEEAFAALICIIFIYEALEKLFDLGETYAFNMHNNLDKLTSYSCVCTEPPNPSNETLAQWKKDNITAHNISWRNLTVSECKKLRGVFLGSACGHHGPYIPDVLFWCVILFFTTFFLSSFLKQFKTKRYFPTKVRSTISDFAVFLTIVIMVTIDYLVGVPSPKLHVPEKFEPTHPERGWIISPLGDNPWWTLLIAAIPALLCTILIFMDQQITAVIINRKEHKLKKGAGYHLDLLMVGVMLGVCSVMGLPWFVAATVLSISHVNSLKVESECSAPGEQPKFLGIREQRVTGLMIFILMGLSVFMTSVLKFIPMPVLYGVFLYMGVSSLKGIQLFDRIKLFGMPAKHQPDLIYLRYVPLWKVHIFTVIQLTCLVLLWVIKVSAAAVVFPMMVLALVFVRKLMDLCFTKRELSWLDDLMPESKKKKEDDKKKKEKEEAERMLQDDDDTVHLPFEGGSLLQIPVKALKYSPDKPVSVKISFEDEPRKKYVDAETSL", "in_short": "as §1"}},
  "note": "± gives the standard deviation of the averaged measurements. About 6,500 targets were measured; listed, in parts, are those with the largest changes and a random draw of the rest.",
  "data": [
    {"smiles": "Nc1ncnc2c1ncn2[C@@H]1O[C@H](COP(=O)(O)OP(=O)(O)OP(=O)(O)O)[C@@H](O)[C@H]1O", "note": "[adenosine triphosphate]", "values": [
      {"measurement": "NP40-soluble protein abundance", "setting": "ALG5; concentration: 1mM", "result": "1.03 ± 0.089"},
      {"measurement": "NP40-soluble protein abundance", "setting": "ALG5; concentration: 2mM", "result": "1.02 ± 0.074"},
      {"measurement": "NP40-soluble protein abundance", "setting": "ALG5; concentration: 4mM", "result": "1.03 ± 0.088"},
      {"measurement": "NP40-soluble protein abundance", "setting": "ALG5; concentration: 6mM", "result": "0.97 ± 0.13"},
      {"measurement": "NP40-soluble protein abundance", "setting": "ALG5; concentration: 8mM", "result": "1.03 ± 0.1"},
      {"measurement": "NP40-soluble protein abundance", "setting": "ALG5; concentration: 10mM", "result": "1.02 ± 0.058"},
      {"measurement": "NP40-soluble protein abundance", "setting": "DDX52; concentration: 1mM", "result": "1.11 ± 0.11"},
      {"measurement": "NP40-soluble protein abundance", "setting": "DDX52; concentration: 2mM", "result": "1.16 ± 0.17"},
      {"measurement": "NP40-soluble protein abundance", "setting": "DDX52; concentration: 4mM", "result": "1.31 ± 0.27"},
      {"measurement": "NP40-soluble protein abundance", "setting": "DDX52; concentration: 6mM", "result": "1.41 ± 0.23"},
      {"measurement": "NP40-soluble protein abundance", "setting": "DDX52; concentration: 8mM", "result": "1.51 ± 0.37"},
      {"measurement": "NP40-soluble protein abundance", "setting": "DDX52; concentration: 10mM", "result": "1.71 ± 0.49"},
      {"measurement": "NP40-soluble protein abundance", "setting": "FHOD1; concentration: 1mM", "result": "0.963 ± 0.062"},
      {"measurement": "NP40-soluble protein abundance", "setting": "FHOD1; concentration: 2mM", "result": "1.01 ± 0.085"},
      {"measurement": "NP40-soluble protein abundance", "setting": "FHOD1; concentration: 4mM", "result": "1.02 ± 0.058"},
      {"measurement": "NP40-soluble protein abundance", "setting": "FHOD1; concentration: 6mM", "result": "1.01 ± 0.078"},
      {"measurement": "NP40-soluble protein abundance", "setting": "FHOD1; concentration: 8mM", "result": "0.952 ± 0.068"},
      {"measurement": "NP40-soluble protein abundance", "setting": "FHOD1; concentration: 10mM", "result": "0.96 ± 0.055"},
      {"measurement": "NP40-soluble protein abundance", "setting": "UniProt Q9Y6I3|Q9Y6I3-3; concentration: 1mM", "result": "0.932 ± 0.045"},
      {"measurement": "NP40-soluble protein abundance", "setting": "UniProt Q9Y6I3|Q9Y6I3-3; concentration: 2mM", "result": "0.915 ± 0.018"},
      {"measurement": "NP40-soluble protein abundance", "setting": "UniProt Q9Y6I3|Q9Y6I3-3; concentration: 4mM", "result": "0.915 ± 0.023"},
      {"measurement": "NP40-soluble protein abundance", "setting": "UniProt Q9Y6I3|Q9Y6I3-3; concentration: 6mM", "result": "0.927 ± 0.037"},
      {"measurement": "NP40-soluble protein abundance", "setting": "UniProt Q9Y6I3|Q9Y6I3-3; concentration: 8mM", "result": "0.907 ± 0.029"},
      {"measurement": "NP40-soluble protein abundance", "setting": "UniProt Q9Y6I3|Q9Y6I3-3; concentration: 10mM", "result": "0.894 ± 0.014"},
      {"measurement": "NP40-soluble protein abundance", "setting": "[1]; concentration: 1mM", "result": "1.05 ± 0.022"},
      {"measurement": "NP40-soluble protein abundance", "setting": "[1]; concentration: 2mM", "result": "1.03 ± 0.026"},
      {"measurement": "NP40-soluble protein abundance", "setting": "[1]; concentration: 4mM", "result": "1.05 ± 0.036"},
      {"measurement": "NP40-soluble protein abundance", "setting": "[1]; concentration: 6mM", "result": "1.04 ± 0.032"},
      {"measurement": "NP40-soluble protein abundance", "setting": "[1]; concentration: 8mM", "result": "1.06 ± 0.024"},
      {"measurement": "NP40-soluble protein abundance", "setting": "[1]; concentration: 10mM", "result": "1.02 ± 0.034"}
    ]}
  ]
}
